{
  "source": "paper PMC4552634",
  "about": "“A New Set of Chemical Starting Points with Plasmodium falciparum Transmission-Blocking Potential for Antimalarial Drug Discovery” (PLoS ONE, 2015)",
  "note": "In all, about 13,000 compounds went through this assay and about 3,200 (25%) showed an effect of 50% or more. The list shows a part of the results.",
  "data": [
    {"tested_on": "P. falciparum stage V gametocytes", "set-up": "BacTiter-Glo ATP luminescence viability of purified stage V gametocytes in 384-well plates, per cent inhibition versus DMSO", "settings": "48 h, 5 µM; inhibitor", "units": {"% Inhibition": "%"}, "values": [
      {"molecule": "CCNc1nc(OCC(F)(F)F)nc(N(c2ccccc2)c2ccccc2)n1", "note": "[TCMDC-125801]", "% Inhibition": -11.7},
      {"molecule": "CCCCN1CCCC[C@H]1[C@@H](O)c1ccnc2ccc(OCC)cc12", "note": "[TCMDC-132037]", "% Inhibition": -41.99},
      {"molecule": "COc1cc(CCNc2nc(NCc3cccc4ccccc34)nc(N3CCC(N)CC3)n2)ccc1O", "note": "[TCMDC-133444]", "% Inhibition": -7.002},
      {"molecule": "FC(F)(F)c1ccc2nccc(NCc3ccccc3)c2c1", "note": "[TCMDC-138259]", "% Inhibition": -8.95},
      {"molecule": "C=C[C@]1(C)C[C@@H](OC(=O)CNC[C@@H](O)CN2C[C@H](c3ccnc4ccc(OC)nc34)OC2=O)[C@]2(C)[C@H](C)CC[C@]3(CCC(=O)[C@H]32)[C@@H](C)[C@@H]1O", "note": "[TCMDC-135366]", "% Inhibition": -2.122},
      {"molecule": "Cc1cc(=O)c(-c2ccc(OCc3ccc(Cl)cc3)cc2)c(C)[nH]1", "note": "[TCMDC-137399]", "% Inhibition": 24.98},
      {"molecule": "COc1ccc(NC(=O)c2ccc(Br)c(C)c2)cc1N1CCN(CCCc2c[nH]c3ccccc23)CC1", "note": "[TCMDC-139036]", "% Inhibition": 49.59},
      {"molecule": "O=C(/C=C/c1cccs1)NCC(NCCCNc1cc(=O)c2ccccc2[nH]1)c1cc(Br)cc(Br)c1", "note": "(stereo not drawn) [TCMDC-140318]", "% Inhibition": -18.64},
      {"molecule": "O=C(/C=C/c1ccc(Cl)c(Cl)c1)NCc1ccc(CN2CCC(c3c[nH]c4ccccc34)CC2)cc1", "note": "[TCMDC-139405]", "% Inhibition": -66.38},
      {"molecule": "O=C(/C=C/c1ccc(Cl)c(Cl)c1)NCCCCCN1CCC(NC(=O)c2ccc3ccccc3c2)CC1", "note": "[TCMDC-135869]", "% Inhibition": -22.99},
      {"molecule": "CN1CCC(C(=O)Nc2ccc(-c3ccc(-c4nc5ccccc5[nH]4)cc3)cc2)CC1", "note": "[TCMDC-132187]", "% Inhibition": 59.64},
      {"molecule": "O=C(/C=C/c1ccc(Cl)cc1)NCCCCCN1CCC(C(=O)Nc2ccc(Cl)cc2)CC1", "note": "[TCMDC-136115]", "% Inhibition": 64.6},
      {"molecule": "O=C(/C=C/c1c(Cl)cccc1Cl)NC1CCC(CN2C3CCC2CC(c2c[nH]c4ccccc24)C3)CC1", "note": "(stereo not shown) [TCMDC-140103]", "% Inhibition": 74.61},
      {"molecule": "CN1CCN(c2nc(NCCc3ccc(O)cc3)nc(NCc3ccccc3-c3ccc(C(F)(F)F)cc3)n2)CC1", "note": "[TCMDC-138322]", "% Inhibition": -8.259},
      {"molecule": "O=C(Nc1cncc(NC(=O)c2ccc(Cl)c(Cl)c2)c1)c1ccc(Cl)c(Cl)c1", "note": "[TCMDC-134576]", "% Inhibition": -22.28},
      {"molecule": "c1ccc2c(NCCCCCCCCNc3ccnc4ccccc34)ccnc2c1", "note": "[TCMDC-137751]", "% Inhibition": 124.8},
      {"molecule": "N#Cc1cccc(C(=O)NC2CCN(c3ccnc(Nc4ccc(F)cc4)n3)C2)c1", "note": "(stereo not shown) [TCMDC-133593]", "% Inhibition": 17.79},
      {"molecule": "c1ccc2c(CNCCCCCCNCc3c(OCC4CC4)ccc4ccccc34)c(OCC3CC3)ccc2c1", "note": "[TCMDC-137839]", "% Inhibition": 118.2},
      {"molecule": "C[C@@H]1C[C@@H]([C@H](O)CC2CC(=O)NC(=O)C2)C(=O)[C@@H](C)C1", "note": "[TCMDC-125838]", "% Inhibition": 50.08},
      {"molecule": "COc1ccc2ccccc2c1CNCCCCCCNCc1c(OC)ccc2ccccc12", "note": "[TCMDC-137915]", "% Inhibition": 112.9},
      {"molecule": "CN1CCCCC1CCc1cc(C(=O)Nc2ccc(-c3ccc(O)cc3)cc2)ccc1O", "note": "(stereo not drawn) [TCMDC-132103]", "% Inhibition": -69.36},
      {"molecule": "Cc1ccc(CNC(=O)[C@H](CC(C)C)Nc2cc(C)nc(NCc3ccccc3C)n2)cc1", "note": "[TCMDC-134910]", "% Inhibition": -39.78},
      {"molecule": "CN=C(N)c1ccc(NC(=O)Nc2ccc(C(N)=NC)cc2)cc1", "note": "[TCMDC-137211]", "% Inhibition": 3.891},
      {"molecule": "Cc1ccc2sc(N3CCN(C(=O)c4ccc([N+](=O)[O-])o4)CC3)nc2c1C", "note": "[TCMDC-124314]", "% Inhibition": 93.58},
      {"molecule": "O=C(NC1CCN(Cc2ccccc2)CC1)c1ccc(-c2nc3cc(Cl)c(F)cc3[nH]2)cc1", "note": "[TCMDC-140093]", "% Inhibition": -50.28},
      {"molecule": "Cc1cc(N2CCCC2)nc(Nc2ccc(NC(=O)CC(C)C)cc2)n1", "note": "[TCMDC-124715]", "% Inhibition": 12.42},
      {"molecule": "CCCCN(C(=O)c1ccccc1C)c1nnc(-c2ccccc2C)s1", "note": "[TCMDC-124385]", "% Inhibition": 52.67},
      {"molecule": "CC(C)(C)Nc1cc(C2CC2)nc(-c2ccccn2)n1", "note": "[TCMDC-124453]", "% Inhibition": 105.8},
      {"molecule": "CCCCCN1CCCCC(NS(=O)(=O)c2ccc(C(=O)Nc3cccc(C(F)(F)F)c3)cc2)C1", "note": "(stereo not shown) [TCMDC-132778]", "% Inhibition": -0.2647},
      {"molecule": "COc1ccc2c(c1)CC(C)(C)NC2CCCCCCCCC1NC(C)(C)Cc2cc(OC)ccc21", "note": "(stereo not shown) [TCMDC-137935]", "% Inhibition": 92.87},
      {"molecule": "CCCN1CCN(Cc2ccc(-c3ccc(-c4nc5ccccc5[nH]4)s3)cc2)CC1", "note": "[TCMDC-136767]", "% Inhibition": -1.011},
      {"molecule": "COc1ccccc1Nc1nc(C)cc(NCc2ccc(-c3c(C)noc3C)cc2)n1", "note": "[TCMDC-133453]", "% Inhibition": 12.57},
      {"molecule": "CC(=O)Nc1cccc(Nc2c3ccccc3nc3ccccc23)c1", "note": "[TCMDC-123741]", "% Inhibition": -71.42},
      {"molecule": "c1cc(CNCC2CCN(CC3CCCCC3)CC2)cc(-n2ccnc2)c1", "note": "[TCMDC-141675]", "% Inhibition": 21.38},
      {"molecule": "Cc1ccc(Cn2nc(Cl)c(N3CCCNCC3)cc2=O)cc1NC(=O)Nc1ccc(-c2ccccc2)cc1", "note": "[TCMDC-141697]", "% Inhibition": 91.1},
      {"molecule": "CC1(C)NC(N)=NC(=N)N1OCc1ccc(-c2ccccc2)cc1", "note": "[TCMDC-131591]", "% Inhibition": -7.815},
      {"molecule": "COc1ccc2nccc([C@@H](O)CN3CCC(NCc4cc5ccccc5[nH]c4=O)CC3)c2c1", "note": "[TCMDC-140759]", "% Inhibition": 15.99},
      {"molecule": "Cc1cc(NC(=O)NCCN2CCC(NS(=O)(=O)c3ccccc3F)CC2)c2ccccc2n1", "note": "[TCMDC-136137]", "% Inhibition": 1.757},
      {"molecule": "CC1(C)N=C(N)N=C(N)N1OCCCOc1cc(Cl)c(Cl)cc1Cl", "note": "[TCMDC-137301]", "% Inhibition": -2.55},
      {"molecule": "CC(C)(C)c1ccc(CN2CCC(CNC(=O)c3cc(-c4cccc(Cl)c4)cs3)C2)cc1", "note": "(stereo not shown) [TCMDC-134446]", "% Inhibition": 98.88},
      {"molecule": "CCC[C@@H]([C@@H](CC1CCCCC1)C(=O)N[C@H](C(=O)Nc1nccs1)[C@@H](C)OCc1ccccc1)N(O)C=O", "note": "[TCMDC-138051]", "% Inhibition": -19.92},
      {"molecule": "COc1ccc(N2CCN(CCCCNC(=O)c3ccc(NC(=O)c4cc(Cl)cc(Cl)c4)cc3)CC2)c(OC)c1", "note": "[TCMDC-138158]", "% Inhibition": -3.672},
      {"molecule": "CCCc1cc(Cc2cnc(N)nc2N)cc2c1OC(C)(C)C2", "note": "[TCMDC-138049]", "% Inhibition": -0.08597},
      {"molecule": "COc1ccc(NC(=O)/C=C/c2ccccc2Cl)cc1OCCN1CCC(N(C)C)CC1", "note": "[TCMDC-140755]", "% Inhibition": 36.26},
      {"molecule": "CCCCCCN1CCCN(Cc2ccc(C(=O)Nc3ccc(C(C)(C)C)cc3)cc2)CC1", "note": "[TCMDC-136446]", "% Inhibition": -5.342},
      {"molecule": "CN1CCN(c2ccc(-c3cccc(NC(=O)c4ccc5ccccc5c4)c3)nn2)CC1", "note": "[TCMDC-125349]", "% Inhibition": 17.67}
    ]}
  ]
}
